From PubChem BioAssay
Rows were chosen to be rich in hits. Some 2.4% of all compounds tested hit in one or more screens of this group.
L3MBTL1 block: qHTS Assay for the Inhibitors of L3MBTL1. AlphaScreen L3MBTL1–H3K9me1 peptide binding. AID 485360, 2010. Potency, µM (titrated, usually from 57.1 µM), actives largely listed as inhibitors. 230,000 compounds, 0.66% hits. Lethal(3)malignant brain tumor-like protein 1 (Homo sapiens), Q9Y468; further: nearly all actives have a fitted effect of over 60% in size
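First, the protein-peptide complex forms for 30 min at room temperature (L3MBTL1 50 nM, biotinylated H3K9me1 peptide 75 nM). Next, compounds are pin-transferred and incubated 30 min. Finally, AlphaScreen beads are added and read after 30 min.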
POLI inh: qHTS for Inhibitors of Polymerase Iota. Pol iota fluorescent replication assay, 10 min. Potency, µM (series often up to 115 µM), most hits filed as inhibitors. DNA polymerase iota (Homo sapiens), Q9UNA4. 390,000 compounds, 1% hits
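Pol iota at 10 nM preincubated 15 min with compounds at room temperature; reaction started with fluorescent substrate, 50 nM final. Fluorescence read kinetically at 0 and 10 min; buffer-only wells as negative control.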
Pol kappa inh-1: qHTS for Inhibitors of Polymerase Kappa; DNA polymerase kappa (Homo sapiens), Q9UBT6; purified Pol kappa, fluorescent DNA synthesis assay, 10 min; Potency, µM (top dose mostly 107 µM), hits mostly inhibitors; 400,000 compounds, 0.53% hits
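Readout: fluorescence, taken kinetically at 0 and 10 min. Conditions: 10 nM Pol kappa, 15 min RT compound preincubation, 50 nM substrate final. Controls: enzyme-free buffer wells.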
Pol eta inh-1: qHTS for Inhibitors of Polymerase Eta | DNA polymerase eta (Homo sapiens), Q9Y253 | recombinant Pol eta, fluorescent DNA replication assay | Potency, µM (top dose mostly 114 µM), usual class: inhibitors | 390,000 compounds, 1.2% hits | AID 588591, 2011
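Fluorescent replication assay: 50 nM final substrate added after a 15 min room-temperature compound preincubation with 10 nM enzyme. Signal taken at 0 min and again at 10 min.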
POLB inh: qHTS Assay for Inhibitors of DNA Polymerase Beta; P06746; 340,000 compounds, 1.3% hits; Pol beta primer extension/strand displacement, fluorescence kinetic; Potency, µM (titrated, usually from 114 µM), hits mostly inhibitors; AID 485314, 2010
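Human Pol beta at 10 nM; strand-displacement substrate 50 nM final. Compound exposure 15 min at room temperature before start, reaction 10 min at room temperature.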
GALK inh confirm: Confirmation Assay for Inhibitors of Human Galactokinase (GALK) | 150 compounds, 70% hits | AID 2015, 2009 | purified GALK, Kinase-Glo ATP depletion luminescence | Potency, µM (highest dose often 115 µM), most hits filed as inhibitors | shares compounds with Pol eta inh-1
Redox cycling: Confirmatory Assay for Inhibitors of Human Galactokinase (GALK): Phenol-HRP redox assay counterscreen; Potency, µM (highest dose often 115 µM), actives largely listed as inhibitors; Phenol red-HRP H2O2 redox cycling, absorbance 600 nm; shares compounds with Pol eta inh-1; 150 compounds, 40% hits
HEK293 tox: Secondary Assay for Inhibitors of Human Galactokinase (GALK): HEK-293 Cell Viability Assay. HEK-293 viability, ATP luminescence (CellTiter-Glo), 24/48 h. AID 2547, 2010. Potency, µM (highest dose often 46.1 µM), usual class: inhibitors. shares compounds with Pol eta inh-1. 170 compounds, 10% hits
Pol kappa inh-2: qHTS for Inhibitors of Polymerase Kappa: Confirmatory Assay for Cherry-picked Compounds; Potency, µM, most hits filed as inhibitors; 920 compounds, 76% hits; shares compounds with Pol eta inh-1; AID 720501, 2013; purified Pol-kappa, fluorescent strand-displacement substrate
Pol eta inh-2: qHTS for Inhibitors of Polymerase Eta: Confirmatory Assay for Cherry-picked Compounds; 2,600 compounds, 64% hits; AID 720502, 2013; shares compounds with Pol eta inh-1; Potency, µM, actives largely listed as inhibitors; Pol eta primer extension, TAMRA/BHQ fluorescence, 10 min
Hits are given with their value; i = inactive; ? = inconclusive; nt = not tested or not shown. The call rests on the fitted dose curve; in most records, active means well fitted curve in the direction sought with a large enough effect; inconclusive means small, poorly fitted or top-dose-only effect, or another doubt; inactive means no such curve, though single readings can be large; an effect the other way counts as inactive or inconclusive.

SMILES | L3MBTL1 block | POLI inh | Pol kappa inh-1 | Pol eta inh-1 | POLB inh | Pol eta inh-2 | others
CC1CCN(S(=O)(=O)c2ccc(NC(=O)Cc3cccs3)cc2)CC1 | nt | ? | ? | ? | 14.1µM | ?
O=C(O)c1ccc(COc2c(F)c(F)c(F)c(F)c2F)o1 | ? | 22µM | ? | 22µM | 40µM | 76
C=CCc1cccc2cc(C(=O)Nc3ccccc3C(=O)O)c(=O)oc12 | i | ? | i | 44.7µM | ? | ?
CCCCC1=CC2=CC(=O)C(C)(OC(=O)CC)C(=O)C2=CO1 (configuration not stated) | nt | 50.1µM | ? | 50.1µM | nt | ?
O=C(Cc1cccs1)Nc1ccccc1F | nt | i | i | i | i | nt
O=C(Nc1nccs1)[C@@H]1CC=C[C@@H]2CCN(Cc3ccc(Cl)c(Cl)c3)C(=O)[C@@H]21 | nt | i | i | nt | nt | nt
COc1ccc(-n2nnnc2C2CCN(S(=O)(=O)c3ccc(NC(C)=O)cc3)CC2)cc1 | nt | i | i | i | i | nt
Cc1nn(CC(=O)NCc2ccc(N(C)C)cc2)c(=O)c2c(C)n(-c3ccc(Cl)cc3)nc12 | nt | i | i | i | i | nt
Cn1nnnc1SCCNCc1ccc(OCc2ccccc2Cl)cc1 | nt | i | i | i | i | nt
COc1ccc(S(=O)(=O)N(C)C[C@H]2Oc3ccc(NC(=O)Cc4cn(C)c5ccccc45)cc3C(=O)N([C@@H](C)CO)C[C@@H]2C)cc1 | i | i | i | i | nt | nt
O=C(CSc1ncnc2sc3c(c12)CCC3)N1CCOCC1 | nt | 22µM | 79µM | 35µM | 40µM | ?
CC(=O)c1cccc(Nc2nc(-c3ccccc3)nc3ccccc23)c1 | i | i | i | i | i | nt
Cc1ccc(/C=C/C(=O)N2CCN(S(=O)(=O)c3cccs3)CC2)o1 | nt | i | i | i | i | nt
COc1ccc2cc(C(=O)NCc3ccccc3)c(=Nc3ccc(C(=O)O)cc3)oc2c1 | nt | i | i | 32µM | i | ?
CC1CCN(S(=O)(=O)c2cc(C(=O)NCc3ccccc3)n(C)c2)CC1 | nt | i | i | i | i | nt
O=C(O)C1CC=CCC1C(=O)N1CCc2ccccc21 (configuration not stated) | i | i | ? | ? | 20µM | ?
O=C(/C=C/c1ccco1)NCC(=O)N/N=C/c1ccc(Cl)cc1 | i | i | i | i | i | nt
Cc1cc(C(=O)C(=O)Nc2nnc(C(C)C)s2)c(C)n1-c1ccccc1 | nt | i | i | 39.8µM | i | ? | Pol kappa inh-2=21.2
CC(/C=C1\SC(=S)N(CC(=O)O)C1=O)=C\c1ccccc1 | i | ? | i | ? | i | nt
Cc1cc(C(=O)N/N=C/c2cc(Br)c(Br)o2)n[nH]1 | nt | 14.1µM | 79.4µM | 17.8µM | 44.7µM | 60.1 | Pol kappa inh-2=47.4
COc1ccccc1C1N=C(Nc2nc3ccccc3o2)NC2=C1C(=O)CC(C)(C)C2 (configuration not stated) | nt | i | i | nt | nt | nt | HEK293 tox=i
Cc1[nH]c2ccccc2c1C1(O)C(=O)N(Cc2ccccc2)c2ccc(Cl)cc21 (configuration not stated) | nt | i | i | i | i | nt
